Assay [1] is described as follows: qHTS assay for environmental chemicals that activate the Aryl hydrocarbon Receptor (AhR) signaling pathway (AID 651777). For activation: % of control where 0% means no effect. Note: nearly all actives have a fitted effect of over 15% in size. Note: potency is the fitted concentration of half-maximal effect. To be noted: 1A2-DRE human hepatoma cells, luciferase, 24 h; activation: hits give high values. A digest of the protocol:
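Human hepatoma 1A2-DRE cells, stably carrying a dioxin response element and CYP1A2 promoter driving luciferase, were exposed to compounds for 24 hr at 37 C and 5% CO2. Luciferase signal was then read after 30 min One-Glo at room temperature.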
Background: In qHTS, concentration-response curves come from the screen itself.

The target in assay [2] is Peroxisome proliferator-activated receptor alpha (Homo sapiens) (UniProt Q07869). In words: qHTS assay for small molecule agonists of the peroxisome proliferator-activated receptor alpha (PPARalpha) signaling pathway (AID 651778). Note: % of control where 0% means no effect. To be noted: PathHunter PPARalpha complementation, chemiluminescence, 6 h; max response: hits give high values. A digest of the protocol:
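Enzyme-fragment complementation assay in which ligand-bound PPARalpha translocates and forms an active enzyme that generates chemiluminescence. Cells were plated overnight, exposed to compound for 6 hr at 37 C, and then given detection reagent for 60 min at room temperature.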

Assay [3] addresses Arylsulfatase A (Homo sapiens) (UniProt P15289). Put plainly: qHTS screen for enhancers of Arylsulfatase A (ASA1): LOPAC Validation Assay (AID 720538). Note: 0% is about no effect. A digest of the protocol: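 Cell-based enhancement test: residual ASA activity in SV40-transformed I179S patient fibroblasts is measured by pNCS turnover (0.5mM final, 14h, room temperature) following 48h compound incubation; higher fluorescence indicates activation.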

Assay [4] in a line: qHTS for compounds that reverse cellular toxicity of Amyloid beta (A-beta) peptide in yeast: LOPAC Validation Assay (AID 720559).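 Note: plate controls were DMSO for no effect and equimolar ferric chloride plus clioquinol rescue for full effect.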 A digest of the protocol:
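Here, A-beta-toxic yeast grow with test compounds at 30 C for 48 hr before optical density at 600 nm is recorded; data are normalized against DMSO and the FeCl3-clioquinol control.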

Assay [5] can be described thus: qHTS for Activators of Parkin Expression: LOPAC Validation Assay (NLuc Reporter) (AID 720572). A digest of the protocol:
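NLuc signal, read 10 min after reagent and following a prior FLuc read, is normalized to DMSO (0) and positive controls (100%). Cells: neuronal Parkin-promoter coincidence reporter line; compounds tested 7-point, 24 h, 37 C, 5% CO2.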

Assay [6] in a line: qHTS for Activators of Parkin Expression: LOPAC Validation Assay (FLuc Reporter) (AID 720573). Put shortly:
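Readout is FLuc luminescence from neuronal reporter cells (Parkin promoter, FLuc plus NLuc) after 24 h compound exposure in dose response. Values normalized to neutral DMSO and positive-control compounds.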

A short description of assay [7]: qHTS assay for small molecule agonists of the antioxidant response element (ARE) signaling pathway measured by Nrf2-dependant transcriptional activity (AID 720636; active = well fitted curve in the direction sought with a large enough effect in the repeat runs; an effect the other way counts as inactive or inconclusive; note: % of control where 0% means no effect). A digest of the protocol: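 ARE-luc HepG2 cells carrying an Nrf2-responsive luciferase reporter were plated in medium with 1% dialyzed FBS, left 6 hr at 37 C to attach, then exposed to compound for 16 hr. Luciferase luminescence was read after ONE-Glo addition.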

A short description of assay [8]: qHTS assay for small molecule agonists of the antioxidant response element (ARE) signaling pathway measured by Nrf2-dependant transcriptional activity - cell viability counter screen (AID 720653; active = well fitted curve in the direction sought with a large enough effect in the repeat runs; an effect the other way counts as inactive or inconclusive; note: % is set by controls: 0 for no effect and ±100 for the full control effect). The settings on record: ARE-bla HepG2 viability, CellTiter-Glo ATP luminescence, 16 h; max response: hits give low values. A digest of the protocol: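 ARE-bla HepG2 cells treated with compounds for 16 h at 37C; this counter screen measures viability as intracellular ATP by CellTiter-Glo luminescence after 30 min at room temperature.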

The target of assay [9] is Hexokinase-4 (Homo sapiens) + Glucokinase regulatory protein (Homo sapiens) (UniProt P35557+Q14397). In words: qHTS assay for inhibitors of recombinant human GCK-GKRP interaction: Diaphorase-coupled assay (AID 743205). Put shortly:
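Signal derives from resorufin generated by diaphorase, linked to GCK turnover of glucose (5 mM) and ATP (0.4 mM). Enzyme complex was added after a 20-minute compound preincubation and monitored for 30 minutes.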

A short description of assay [10]: qHTS assay for small molecule agonists of the antioxidant response element (ARE) signaling pathway (AID 651741; active = well fitted activation curve with a large enough effect in the signal ratio; the % refers to the signal ratio; note: potency is the fitted concentration of half-maximal effect; for activation: % of control where 0% means no effect). A digest of the protocol: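 HepG2 ARE-bla reporter cells, 2,000/well; 5 h settle at 37 C/5% CO2; compound pin transfer (23 nL, DMSO); 16 h at 37 C; LiveBLAzer B/G FRET substrate, 2 h RT; fluorescence intensity read.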
A short description of assay [11]: qHTS assay for small molecule activators of the p53 signaling pathway (AID 651743; active = well fitted activation curve with a large enough effect in the signal ratio, not every such curve was filed as active; the % refers to the signal ratio; note: potency is the fitted concentration of half-maximal effect; for activation: series mostly up to about 92 µM; % of control where 0% means no effect). The settings on record: HCT-116 p53RE-bla, beta-lactamase FRET ratio, 16 h; activation: hits give high values. A digest of the protocol: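 Reporter: beta-lactamase driven by p53 response elements, stably integrated in HCT-116 cells. Cells seeded at 4,000/well, 5 h preincubation, compound (DMSO) 16 h at 37 C; B/G FRET substrate 2 h RT; fluorescence intensity read.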

Assay [12] in a line: qHTS assay for small molecule activators of the nuclear factor-kappa B (NF-kB) signaling pathway (AID 651749; active = well fitted activation curve with a large enough effect in the signal ratio; the % refers to the signal ratio; note: series mostly up to about 77 µM; % of control where 0% means no effect). The settings on record: NF-kB-bla ME-180 cells, beta-lactamase FRET ratio, 16 h; hits give high values. A digest of the protocol:
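NF-kB-bla ME-180 cells, 2,000/well; 23 nL compound or DMSO pinned; 16 hr, 37C/5% CO2; beta-lactamase FRET read-out.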

The nature of assay [13]: qHTS assay to identify small molecules that stimulate interleukin-8 (IL-8) secretion (AID 651758; active = well fitted activation curve with a large enough effect in the signal ratio; the % refers to the signal ratio; note: 0% is about no effect). A digest of the protocol:
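Compounds are added to THP-1 cells (2000 per well) and left 16 hrs at 37 C. A labeled anti-IL-8 antibody pair is then added, and IL-8 secretion is measured by time-resolved FRET after 1-3 hrs at room temperature.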

Assay [14] concerns the target Nuclear receptor ROR-gamma (Homo sapiens) (UniProt P51449). Put plainly: qHTS assay for small molecule antagonists of the retinoid-related orphan receptor gamma (ROR-gamma) signaling pathway (AID 651802).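 Note: CHO cells with doxycycline-induced ROR-gamma expression; luciferase reporter luminescence driven by ROR response element; series mostly up to about 92 µM; % is set by controls: 0 for no effect and ±100 for the full control effect; nearly all actives have a fitted effect of over 60% in size.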 A digest of the protocol:
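Luciferase read-out: ONE-Glo luminescence after 30 min at room temperature, following 16hr doxycycline induction at 37C, 5% CO2 of CHO cells with TET-inducible ROR and RORE-LUC reporter; decreased luminescence = reduced reporter activity.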

Assay [15] in a line: qHTS assay for small molecule antagonists of the retinoid-related orphan receptor gamma (ROR-gamma) signaling pathway - cell viability counter screen (AID 720652; active = well fitted curve in the direction sought with a large enough effect in the repeat runs; an effect the other way counts as inactive or inconclusive;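 note: CHO reporter cells with doxycycline-induced ROR-gamma expression; series mostly up to about 92 µM; compound exposure lasted 16 hr before ATP read; % is set by controls: 0 for no effect and ±100 for the full control effect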). A digest of the protocol:
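CHO RORE-LUC/TET-ROR line, 1,000 cells/well, 37 C 5% CO2 5 hr; cpd or DMSO + doxycycline induction, 16 hr. CellTiter-Glo, 30 min RT, luminescence = ATP content.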

Assay [16] has as its target Tumor necrosis factor (Homo sapiens) (UniProt P01375). Put plainly: qHTS assay to identify small molecules that stimulate Tumor Necrosis Factor-alpha (TNF-alpha) secretion (AID 651757; active = well fitted curve in the direction sought with a large enough effect in the signal ratio; the % refers to the signal ratio; note: 0% is about no effect). A digest of the protocol: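 THP-1 cells, 3000/well; compound 17 hrs, 37 C; add cryptate/XL665 anti-TNF-alpha antibody pair; 3 hr RT; TR-FRET (HTRF) read of secreted TNF-alpha. Quantitative HTS format.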

Assay [17] in a line: qHTS assay for small molecule disruptors of the mitochondrial membrane potential - 1 hr assay (AID 651754; calls by dose curve; note: % is set by controls: 0 for no effect and ±100 for the full control effect; nearly all actives have a fitted effect of over 35% in size). Put shortly: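 Read-out: dye fluorescence at 490 nm ex/535 nm em (monomers) and 540 nm ex/590 nm em (aggregates) in HepG2 cells. Compound exposure 1 hr at 37C, followed by 30 min dye loading.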
Assay [18] can be described thus: qHTS assay for small molecule disruptors of the mitochondrial membrane potential - 5 hr assay (AID 651755; calls by dose curve; note: % is set by controls: 0 for no effect and ±100 for the full control effect; nearly all actives have a fitted effect of over 40% in size). A digest of the protocol: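 Read-out: ratiometric Mito-MPS fluorescence, green monomer (ex 490/em 535) vs red mitochondrial aggregate (ex 540/em 590). HepG2 cells treated 5 hr at 37C before 30 min dye loading.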

Each structure is given as a SMILES string. Values joined by “and” are separate entries in the source; they are usually repeats but may differ in a detail not shown here. Identical values can stand only once. A number with no mark means an inactive call. Results filed as inconclusive are left out. Active and inactive are the calls of the source. Unless noted, calls come from the whole dose curve; as a rule, active = well fitted curve in the direction sought with a large enough effect; inconclusive = small, poorly fitted or top-dose-only effect, or another doubt; inactive = no such curve, though single readings can be large; an effect the other way counts as inactive or inconclusive.

The text below walks through data of PubChem BioAssay (NCATS).

Hexokinase-4 (Homo sapiens) + Glucokinase regulatory protein (Homo sapiens), sequence (P35557 whole entry, looked up): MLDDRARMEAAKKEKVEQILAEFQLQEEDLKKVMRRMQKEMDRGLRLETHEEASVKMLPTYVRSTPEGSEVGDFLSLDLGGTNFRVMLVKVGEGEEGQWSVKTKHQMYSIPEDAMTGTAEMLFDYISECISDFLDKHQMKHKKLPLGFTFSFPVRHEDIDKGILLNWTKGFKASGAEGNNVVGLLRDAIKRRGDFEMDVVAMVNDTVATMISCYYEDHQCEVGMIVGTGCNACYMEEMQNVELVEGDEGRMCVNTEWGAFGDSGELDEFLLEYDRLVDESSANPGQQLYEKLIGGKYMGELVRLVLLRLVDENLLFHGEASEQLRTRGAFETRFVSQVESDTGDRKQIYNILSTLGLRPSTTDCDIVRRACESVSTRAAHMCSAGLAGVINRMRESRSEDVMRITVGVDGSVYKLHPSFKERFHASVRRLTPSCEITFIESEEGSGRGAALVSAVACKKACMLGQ
Hexokinase-4 (Homo sapiens) + Glucokinase regulatory protein (Homo sapiens), sequence (Q14397 whole entry, looked up): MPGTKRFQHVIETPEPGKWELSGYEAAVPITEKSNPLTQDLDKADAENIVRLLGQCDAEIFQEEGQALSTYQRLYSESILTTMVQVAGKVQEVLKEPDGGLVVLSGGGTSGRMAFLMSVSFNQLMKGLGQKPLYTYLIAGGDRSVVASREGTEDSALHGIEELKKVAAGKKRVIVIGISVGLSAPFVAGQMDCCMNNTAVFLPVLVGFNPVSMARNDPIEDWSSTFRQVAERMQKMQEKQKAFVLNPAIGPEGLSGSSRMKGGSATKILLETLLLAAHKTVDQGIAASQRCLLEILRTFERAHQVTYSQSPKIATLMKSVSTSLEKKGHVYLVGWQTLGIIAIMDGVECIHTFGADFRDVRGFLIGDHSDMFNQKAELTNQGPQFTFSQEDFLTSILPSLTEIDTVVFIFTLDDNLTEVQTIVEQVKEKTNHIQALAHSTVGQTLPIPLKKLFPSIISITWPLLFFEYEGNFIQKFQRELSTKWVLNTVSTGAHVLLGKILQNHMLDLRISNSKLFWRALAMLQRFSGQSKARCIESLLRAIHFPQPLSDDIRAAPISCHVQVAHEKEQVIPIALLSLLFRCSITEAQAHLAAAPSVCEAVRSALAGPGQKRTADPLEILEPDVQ
Tumor necrosis factor (Homo sapiens), sequence (P01375 whole entry, looked up): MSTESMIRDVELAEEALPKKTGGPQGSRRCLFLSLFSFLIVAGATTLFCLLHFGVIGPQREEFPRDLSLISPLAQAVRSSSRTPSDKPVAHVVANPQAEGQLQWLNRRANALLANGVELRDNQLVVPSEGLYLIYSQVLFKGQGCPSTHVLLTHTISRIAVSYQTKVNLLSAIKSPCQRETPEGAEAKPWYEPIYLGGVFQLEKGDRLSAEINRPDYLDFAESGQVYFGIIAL
Arylsulfatase A (Homo sapiens), sequence (P15289 whole entry, looked up): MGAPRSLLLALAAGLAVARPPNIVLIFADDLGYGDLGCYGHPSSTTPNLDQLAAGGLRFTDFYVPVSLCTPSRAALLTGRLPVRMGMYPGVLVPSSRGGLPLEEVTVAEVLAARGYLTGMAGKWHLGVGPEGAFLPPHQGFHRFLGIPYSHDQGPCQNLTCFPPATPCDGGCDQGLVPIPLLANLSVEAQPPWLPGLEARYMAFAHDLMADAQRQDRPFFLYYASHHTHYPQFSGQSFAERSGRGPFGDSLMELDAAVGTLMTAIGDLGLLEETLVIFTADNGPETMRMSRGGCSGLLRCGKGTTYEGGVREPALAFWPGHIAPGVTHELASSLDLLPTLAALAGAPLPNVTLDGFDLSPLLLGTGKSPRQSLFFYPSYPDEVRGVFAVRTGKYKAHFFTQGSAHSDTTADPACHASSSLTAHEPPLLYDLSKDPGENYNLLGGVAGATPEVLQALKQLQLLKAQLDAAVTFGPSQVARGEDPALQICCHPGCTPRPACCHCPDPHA
Peroxisome proliferator-activated receptor alpha (Homo sapiens), sequence (Q07869 whole entry, looked up, the tested form may be a part): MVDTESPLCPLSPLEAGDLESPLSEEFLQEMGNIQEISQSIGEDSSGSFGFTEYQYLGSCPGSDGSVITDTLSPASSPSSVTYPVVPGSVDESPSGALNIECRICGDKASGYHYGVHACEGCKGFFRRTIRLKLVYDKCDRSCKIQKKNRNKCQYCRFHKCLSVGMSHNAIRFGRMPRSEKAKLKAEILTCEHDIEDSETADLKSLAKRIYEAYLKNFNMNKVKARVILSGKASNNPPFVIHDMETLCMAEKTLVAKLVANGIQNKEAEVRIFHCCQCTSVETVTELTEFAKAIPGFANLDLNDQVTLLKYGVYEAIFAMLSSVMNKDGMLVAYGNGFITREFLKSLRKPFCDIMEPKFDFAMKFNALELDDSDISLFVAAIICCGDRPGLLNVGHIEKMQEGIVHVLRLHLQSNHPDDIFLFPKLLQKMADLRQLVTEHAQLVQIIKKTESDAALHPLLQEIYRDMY
Nuclear receptor ROR-gamma (Homo sapiens), sequence (P51449 whole entry, looked up): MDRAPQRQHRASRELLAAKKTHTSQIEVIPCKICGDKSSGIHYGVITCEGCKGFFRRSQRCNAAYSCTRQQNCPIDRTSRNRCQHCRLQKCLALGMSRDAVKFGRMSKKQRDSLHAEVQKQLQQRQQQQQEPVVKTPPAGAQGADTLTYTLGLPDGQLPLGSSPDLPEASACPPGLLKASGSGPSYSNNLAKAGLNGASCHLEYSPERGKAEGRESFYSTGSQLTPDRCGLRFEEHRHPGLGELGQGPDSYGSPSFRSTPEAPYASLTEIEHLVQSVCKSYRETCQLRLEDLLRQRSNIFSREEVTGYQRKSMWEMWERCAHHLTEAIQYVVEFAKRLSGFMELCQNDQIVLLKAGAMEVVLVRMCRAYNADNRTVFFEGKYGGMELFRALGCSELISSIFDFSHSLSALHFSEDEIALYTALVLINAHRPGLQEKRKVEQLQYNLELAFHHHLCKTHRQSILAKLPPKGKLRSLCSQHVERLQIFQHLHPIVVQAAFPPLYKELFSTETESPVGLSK

In the case of `CN(C)CCOC(c1ccccc1)c1ccccc1`, the activation in [1] is 0.827%. Further, the figures for the max response in [2] and in assay [8] were -3.61% and -12%, respectively. Further, the Potency entry in assay [3], in assay [6] and in [9] was “inactive” each time. Also, the result in assay [4], in [5] and in [7] was inactive.

Turning to `CCOC(=O)C(C)(C)Oc1ccc(Cl)cc1`, the Potency entry in [10], in assay [3] and in assay [6] was “inactive” each time. The results for the activation in assay [11], in assay [12] and in assay [1] were 3.33%, -3.61% and 0.305%, respectively. Also, the max response is 5.39% in assay [2] and -4.42% in assay [8]. In addition, the result in [4], in assay [5] and in assay [7] was inactive.

As for `COc1ccc2[nH]cc(CCNC(C)=O)c2c1`, the Potency entry in assay [10], in assay [14], in [3], in [6], in assay [15] and in assay [9] was “inactive” each time. In addition, the activation is -4% and -3.68% and -2.3% in [11]; -0.27% and 0.655% and 0.179% in assay [12]; 0.634% and 1.82% and 3.42% in assay [1]. Moreover, the molecule was classed as inactive in [13], in [4], in assay [5] and in assay [7]. Moreover, the max response in [2] is -3.03% and -8.27% and 0.529%; in assay [8], -10.7% and -6.82% and 8.47%.

Regarding `Cc1cn([C@H]2C=C[C@@H](CO)O2)c(=O)[nH]c1=O`, the Potency entry in [10], in [14], in assay [3], in assay [6], in assay [15] and in assay [9] was “inactive” throughout. In addition, the molecule was classed as inactive in [16], in assay [4], in assay [5] and in assay [7]. In assay [1], the activation was 0.0815% and -0.191% and -0.434%. The max response in assay [2] was 1.44% and 1.55% and -0.234%; in [8], 6.12% and 3.59% and -11.2%.

For `O=C(Nc1ccc([N+](=O)[O-])cc1Cl)c1cc(Cl)ccc1O`, the Potency in assay [10] was 3.06 µM (active); in assay [11], 0.891 µM (active); in assay [1], 1.41 µM (active). Further, in [12], the activation was -2.6%. Further, the max response in [2] was -1.62%. The Potency entry in assay [3] was “inactive”. Moreover, the molecule was classed as inactive in [7].

Take `COc1cc2c(c(OC)c1OC)-c1ccc(OC)c(=O)cc1[C@@H](NC(C)=O)CC2`: the activation was 2.95% and 1.58% and 1.39% in assay [12]; -0.775% and -1.98% and -0.55% in [1]. Moreover, the Potency entry in assay [17], in assay [18], in [3], in [6], in assay [15] and in assay [9] was “inactive” in each case. Also, the outcome in assay [16], in assay [4], in assay [5] and in assay [7] was inactive. Moreover, the max response in [2] was -2.35% and 0.0679% and 8.6%; in [8], -19.8% and 13.5% and -10.8%.
